High-throughput results deposited in PubChem BioAssay by several laboratories.
Mdm2-MdmX inh: inhibitors of human Mdm2-MdmX association, primary screen, cell-based, luminescence, split luciferase, SaOS-2, uHTS | hit rate 3% among 330,000 | inhibition, % at 8 µM | SaOS-2 split-luciferase Mdm2/MdmX complementation;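 active means inhibition of at least 50% at 8 µM in the primary screen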
MPTP inh: mitochondrial permeability transition pore inhibitors, primary screen, biochemical, isolated mouse mitochondria, absorbance; Ca2+ swelling absorbance, 30 min; inhibition, % at 10 µM; hit rate 1.4% among 360,000;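 active means inhibition of 50% or more, scaled per plate between neutral and stimulator controls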;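 further: 0% = DMSO wells given calcium and 100% = 1 mM EGTA wells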
Calb FLC: C. albicans growth inhibition with fluconazole, primary screen, CaCi-2 strain, Alamar Blue fluorescence; C. albicans CaCi-2 (fluconazole-resistant clinical isolate) + fluconazole, 48 h; hit rate 0.57% among 300,000; growth inhibition, % (no concentration beside the values);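 active means growth inhibition above about 58% in most replicates, limit read from the data, passing the limit was not always enough; inconclusive means exactly half the replicates above a set limit; inactive means most replicates below a set limit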;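 further: all wells also contain fluconazole at 8 µg/ml as a sub-toxic cotreatment; 0% = median of DMSO wells and 100% = median of geldanamycin control wells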
CSC inhib: cancer stem cell viability inhibitors, primary screen, luminescence; inhibition, % at 7.5 µM; cancer stem cell-like cells viability; AID 2717, 2010; hit rate 1.1% among 300,000; in the data active means inhibition above about 75%; inconclusive means no clear call, values can overlap the other calls; tested in HMLE shEcad cells
Beta cell apopt: inhibitors of cytokine-induced beta cell apoptosis, primary screen, luminescence; AID 435005, 2010; hit rate 0.8% among 300,000; protection from apoptosis, % (no concentration beside the values); INS-1E cytokine-induced death, ATP luminescence, 48 h; percent of positive-control rescue, neutral wells zero;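 active means Every replicate reaches about 75%, or at least half do and their mean reaches it too, limit read from the data; inconclusive means At least half of replicates reach the limit but their mean does not; inactive means Under half of replicates reach the limit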;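 further: 0% = cytokine-treated negative control wells and 100% = positive control rescue; higher means more ATP so stronger rescue from cytokine killing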
SKKanGAS inh: S. pyogenes SKKanGAS growth inhibitors in kanamycin, primary screen, streptokinase expression inhibitor project, SKKanGAS strain, BacTiter-Glo luminescence; 6 h; inhibition, % at 7.5 µM; hit rate 1.3% among 300,000; AID 1662, 2009;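 active means mean replicate score, as percent of positive control median, at least 50; inconclusive means mean below 50 but one replicate at or above 50; inactive means mean and every replicate below 50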;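 further: strain carries kanamycin resistance gene driven by streptokinase promoter and grows in 40 µg/ml kanamycin; loss of luminescence reflects streptokinase promoter inhibition or plain growth inhibition; 0% = median of DMSO wells and 100% = positive control at its reference dose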
Rh123 counter: fluorescence retest of MPTP screen hits in isolated mitochondria, single concentration | shares compounds with MPTP inh | membrane potential, Rhodamine 123 fluorescence | inhibition, % at 10 µM | hit rate 78% among 5,000 | AID 624504, 2012; in the data active means inhibition above about 22%;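 further: 0% = DMSO vehicle and 100% = positive control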
MPTP swell DR: mitochondrial permeability transition pore inhibitors, dose response, biochemical, absorbance, uHTS hits; isolated mitochondria swelling; hit rate 58% among 780; shares compounds with MPTP inh; IC50, µM; in the data active means IC50 below about 20 µM
MPTP counter DR: fluorescent counter-screen in isolated mitochondria, dose response, counter-screen for MPTP inhibitor project, biochemical, fluorescence, uHTS hits; IC50, µM; shares compounds with MPTP inh; hit rate 49% among 780; isolated mitochondria counterscreen, fluorescence read-out; AID 651564, 2012; in the data active means IC50 below about 80 µM
An asterisk follows results filed as active; i = inactive; u = inconclusive; x = no result shown. Sampled rows, rich in hits. Any-hit rate of the full collection: about 5.4%.

SMILES	Mdm2-MdmX inh	MPTP inh	Calb FLC	CSC inhib	Beta cell apopt	SKKanGAS inh	Rh123 counter	others
Cc1ccc([N+](=O)[O-])c(OCCN2CCc3ccccc3C2)c1	-3	1	-3	11	x	0	x
CC(=O)CCS(=O)(=O)c1ccc(Oc2ccc(S(=O)(=O)CCC(C)=O)cc2)cc1	38	58*	2	-13	-30	-5	16	MPTP swell DR=i;MPTP counter DR=59*
COC(=O)c1c(NC(=O)Cc2ccccc2)sc2c1CCN(C(C)C)C2	-6	0	-4	-5	0	1	x
O=c1c2c3c(sc2nc(NCCO)n1-c1ccccc1)CCCC3	38	0	2	-7	x	15	x
CC(=O)Nc1c(C(=O)NCc2ccccc2)nnn1Cc1ccccc1	6	2	-1	x	5	-4	x
COc1ccc(NC(=S)NC(NC(=O)c2cccc3ccccc23)C(Cl)(Cl)Cl)c([N+](=O)[O-])c1 (configuration not stated)	30	70*	-5	39	7	13	55*
CSc1nc2ccc(NS(=O)(=O)c3ccc(Br)s3)cc2s1	1	84*	20	25	0	7	75*
O=C(COC(=O)CSc1ccccc1)NNC(=O)c1ccc([N+](=O)[O-])cc1	3	-1	2	-2	0	-3	x
CC(C)Cc1csc(NC(=O)c2ccc(Cl)cc2)c1C(=O)O	-18	90*	10	24	-4	74*	88*
FC(F)(F)c1nnc(Nc2ccc(Cl)cc2)s1	27	79*	-28	12	5	-1	75*
NC(N)=Nc1ccc(C=C2C=Cc3ccccc32)cc1	x	58*	x	x	x	x	-6	MPTP swell DR=3.7*;MPTP counter DR=31*
Cc1ccc(Cn2c(=N)n(CC(O)c3ccco3)c3ccccc32)cc1 (configuration not stated)	20	70*	-4	-2	6	4	43*
Cc1occc1C(=O)NNC(=S)Nc1ccccc1	-31	-3	-18	-10	3	2	x
O=C(Nc1ccccc1C(=O)N1CCCCC1)c1ccc(Cl)cc1Cl	-3	2	-6	x	-1	-1	x
O=C(NNC(=O)c1ccncc1)Nc1ccc(N=Nc2ccccc2)cc1	x	68*	x	x	x	x	30*
COc1cccc(N(C(=O)Cn2nnc(-c3ccc(F)cc3)n2)C(C(=O)NCC2CCCO2)c2ccc(Cl)cc2)c1 (configuration not stated)	32	0	3	x	-8	4	x
Cc1ccc(-n2c(N)c(C#N)c(-c3ccccc3)c(C#N)c2=O)cc1	-7	3	-15	-9	-1	-1	x
Clc1ccc(-c2nnc(-c3ccccc3)nc2-c2c[nH]c3ccccc23)cc1	12	11	2	3	8	-5	x
C=CCn1c(C)cc(C(=O)CSc2nc3ccccc3c(=O)[nH]2)c1C	-73	15	x	6	16	x	x
CCC(C)NC(=O)CCc1c(C)nc2c(c(C)nn2-c2ccccc2)c1C (configuration not stated)	9	0	2	-4	7	-5	x
CCCCCCn1c(=O)c(Cc2ccccc2)c(O)c2ccccc21	2	58*	11	x	1	33	59*
COC(=O)C1=CN(c2ccc(Oc3ccccc3)cc2)C(N)=C(C#N)C1c1ccccc1 (configuration not stated)	x	0	x	x	x	x	x
